# Compounds with a hit are over-represented: about 7.8% of the library has one in this group of screens.
# Shh pathway inh: Sonic Hedgehog pathway inhibition | Shh-LIGHT2 Gli-luciferase reporter, 30 h | inhibition, % (concentration not given with the values) | hit rate 2.1% among 22,000;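 active = mean inhibition across valid replicates above about 65%, limit read from the data; inconclusive = mean under the limit, yet half or more replicates past it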;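 note: pathway switched on by Shh-conditioned medium diluted 1 in 25 in low serum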
# NOMO-1 viab: STK33 inhibitor candidate reducing NOMO-1 cell viability; NOMO-1 AML viability, CellTiter-Glo luminescence, 72 h; inhibition, % (test concentration not listed); hit rate 7.5% among 37,000; in the data active = inhibition above about 80%; inconclusive = no clear call, values can overlap the other calls
# MITF inh: MITF inhibition; TRPM1 promoter luciferase, luminescence, 24 h; inhibition, % (concentration not given with the values); hit rate 0.28% among 37,000; in the data active = inhibition above about 85%; inconclusive = no clear call, values can overlap the other calls; inactive = below about 68%;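 note: human melanocyte line stably carrying TRPM1 promoter luciferase reporter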
# * marks the source's active call; other numbers are inactive results; ? = inconclusive; · = no result shown.
SMILES,Shh pathway inh,NOMO-1 viab,MITF inh
C[C@@H]1CN([C@@H](C)CO)C(=O)c2cccc(NC(=O)c3cnccn3)c2O[C@@H]1CN(C)Cc1ccc(Cl)c(Cl)c1,12,10,-21
CCOC(=O)c1cnc2cc(C(F)(F)F)ccc2c1N(C)Cc1ccccc1,?,38,22
COc1ccc(NC(=O)CN(c2cccc3ccccc23)S(C)(=O)=O)cc1OC,·,3,1
COc1ccccc1NC(=O)C1=C(C)Nc2ncnn2C1c1cc(Br)c(O)c(OC)c1 (configuration not stated),·,2,0
Cc1ccc(NC(=O)COc2ccc(Br)cc2CO)cc1,·,15,-33
Cc1ccc2oc(-c3ccc(Cl)c(NC(=O)COc4ccc(C)c(C)c4)c3)nc2c1,·,16,16
Cc1noc(C)c1NC(=O)Nc1cccc2c1O[C@@H](CN(C)CC1CCCCC1)[C@@H](C)CN([C@@H](C)CO)C2=O,6,-4,-2
C[C@@H]1CCCCO[C@H](CN(C)Cc2ccc(C(F)(F)F)cc2)[C@@H](C)CN([C@H](C)CO)C(=O)c2cc(NC(=O)c3ccccc3)ccc2O1,7,53,30
C[C@@H]1CN([C@@H](C)CO)C(=O)Cc2cc(NS(=O)(=O)c3ccc(Cl)cc3)ccc2O[C@@H]1CN(C)C(=O)Nc1ccccc1,13,18,-3
Cc1noc(C)c1S(=O)(=O)N(C)C[C@H]1Oc2ccc(NC(=O)Nc3cccc4ccccc34)cc2CC(=O)N([C@H](C)CO)C[C@H]1C,-32,22,8
C[C@H](CO)N1C[C@H](C)[C@H](CN(C)C(=O)NC2CCCCC2)Oc2ccc(NS(=O)(=O)c3ccc(F)cc3)cc2C1=O,·,26,-10
CCOc1ccccc1C(=O)Oc1c(S(=O)(=O)c2ccc(C)cc2)c(C)nn1-c1ccccc1,·,103*,33
C[C@@H]1CN([C@H](C)CO)C(=O)c2cccc(N(C)C)c2O[C@H]1CN(C)Cc1ccc(-c2ccccc2)cc1,-59,86*,-6
COc1ccc(-c2cc(-c3cccs3)nc(SC(C(=O)O)c3ccccc3)c2C#N)cc1 (configuration not stated),·,92*,30
C[C@@H]1CN([C@H](C)CO)C(=O)c2cc(NS(=O)(=O)c3cccs3)ccc2O[C@H]1CN(C)S(=O)(=O)c1ccc(F)cc1,·,12,-20
COc1ccc2c(c1)c(=O)oc1cc(OCC(=O)Nc3cc(C)cc(C)c3)ccc12,·,94*,-13
CC#CC(=O)Nc1ccc2ncnc(Nc3cccc(Br)c3)c2c1,-37,96*,0
C[C@H]1CN([C@@H](C)CO)C(=O)c2cccc(NC(=O)c3ccc(-c4nccs4)cc3)c2O[C@H]1CN(C)Cc1ccccc1,-73,37,-15
C[C@@H]1CN([C@H](C)CO)C(=O)c2cc(NC(=O)Nc3ccc(C(F)(F)F)cc3)ccc2O[C@@H]1CN(C)C(=O)NC1CCCCC1,15,?,60
O=C1NCN(c2ccccc2)C12CCN(CCCC(c1ccc(F)cc1)c1ccc(F)cc1)CC2,84*,114*,-2
C[C@@H]1CN([C@@H](C)CO)C(=O)c2cc(NC(=O)CCCCCC(=O)Nc3ccccc3N)ccc2O[C@H]1CN(C)C(=O)Nc1ccccc1,·,0,-16
C[C@@H]1CN([C@H](C)CO)C(=O)c2cccc(NC(=O)C3CCOCC3)c2O[C@H]1CN(C)Cc1ccc(C(=O)Nc2ccccc2N)cc1,·,19,-15
CNC[C@@H]1Oc2ccc(NC(=O)Cc3ccccc3)cc2CC(=O)N([C@@H](C)CO)C[C@@H]1C,-15,18,-3
CC1OC(OC2C(O)C(CO)OC(O[C@H]3CC[C@@]4(C)C(CC[C@]5(C)C4CC=C4C6CC(C)(C)CC[C@]6(C(=O)OC6OCC(OC7OCC(O)C(O)C7O)C(O)C6O)CC[C@]45C)C3(C)C)C2O)C(O)C(OC2OCC(O)(CO)C2O)C1O (some centres not stated),40,122*,-9
COc1cc2c(cc1OC)[C@@H]1C(=O)c3ccc4c(c3O[C@@H]1CO2)CCC(C)(C)O4,94*,44,?
SMILES,Shh pathway inh,NOMO-1 viab,MITF inh
CSc1ccc(C(Nc2ccccn2)c2cc(Cl)c3cccnc3c2O)cc1 (configuration not stated),·,112*,60
C[C@H]1CN([C@@H](C)CO)C(=O)c2cc(NC(=O)Nc3ccc(C(F)(F)F)cc3)ccc2O[C@@H]1CN(C)Cc1ccc(C(=O)O)cc1,·,-23,-3
Cc1ccc(S(=O)(=O)Nc2ccc3c(c2)CC(=O)N([C@@H](C)CO)C[C@@H](C)[C@@H](CN(C)Cc2ccc(C(=O)Nc4ccccc4N)cc2)O3)cc1,·,109*,11
C(=C\c1ccccc1)/CN1CCN(C(c2ccccc2)c2ccccc2)CC1,5,25,9
C[C@H]1CN([C@@H](C)CO)C(=O)Cc2cc(NC(=O)Nc3ccc(C(F)(F)F)cc3)ccc2O[C@@H]1CN(C)S(=O)(=O)c1cn(C)cn1,-7,-11,-8
COc1cc2nc(N3CCN(C(=O)C4COc5ccccc5O4)CC3)nc(N)c2cc1OC (configuration not stated),28,-2,0
CC(=O)c1ccc(NC(=O)CSc2nnc(N)s2)cc1,·,15,-58

# Bioassay records as filed in PubChem.
